From PubChem BioAssay AID1210 (NMMLSC, 2008)

molecular target: Estrogen receptor beta (Homo sapiens) (UniProt Q92731); test: ERbeta ligand binders by competition, primary screen, cell-based, Cos7 ERbeta-GFP, flow cytometry (AID 1210); conditions: fluorescent estrogen binding, at 10 µM, stronger effect = higher value;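 further: 0% = DMSO vehicle wells and 100% = complete loss of labeled estradiol signal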
Sequence (Q92731 whole entry, looked up): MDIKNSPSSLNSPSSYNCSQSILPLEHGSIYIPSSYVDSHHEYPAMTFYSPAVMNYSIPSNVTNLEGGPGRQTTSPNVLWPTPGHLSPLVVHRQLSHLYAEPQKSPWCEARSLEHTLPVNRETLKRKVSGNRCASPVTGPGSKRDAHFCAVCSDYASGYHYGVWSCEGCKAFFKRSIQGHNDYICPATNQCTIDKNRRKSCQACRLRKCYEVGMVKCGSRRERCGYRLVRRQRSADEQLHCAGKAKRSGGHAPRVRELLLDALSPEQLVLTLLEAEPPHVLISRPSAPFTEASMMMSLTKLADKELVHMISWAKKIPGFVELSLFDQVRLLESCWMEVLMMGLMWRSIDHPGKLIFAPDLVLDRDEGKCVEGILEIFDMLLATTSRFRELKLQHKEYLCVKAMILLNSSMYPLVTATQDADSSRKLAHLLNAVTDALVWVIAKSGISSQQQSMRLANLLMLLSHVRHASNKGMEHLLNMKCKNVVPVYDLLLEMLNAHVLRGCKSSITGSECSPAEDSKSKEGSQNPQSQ

inhibition, inactive:
CCc1cc2c3c(c(=O)oc2cc1OC)CCCC3 18%
NC(=O)c1ccsc1NC(=O)COC(=O)Cc1ccsc1 44%
CCOC(=O)COc1cc2oc(=O)c3c(c2cc1CC)CCCC3 23%
Cc1c(Cc2ccccc2)c(=O)n2c([nH]c3ccccc32)c1C#N 9%
COC(=O)c1cnn2c(C(F)(F)F)cc(-c3ccco3)nc12 27%
COc1cc(/C=N/N2CCN(C3c4ccccc4-c4ccccc43)CC2)cc(OC)c1O 12%
COc1ccc(NS(=O)(=O)c2ccc3c(c2)[C@H]2C=CC[C@H]2[C@@H](c2ccc(F)cc2)N3)cc1 20%
COc1ccc(-n2c(SCC(=O)Nc3nccs3)nc3sc4c(c3c2=O)CCN(C)C4)cc1 41%
CCNC(=O)N1c2ccc(OCC)cc2C(C)=CC1(C)C 15%
Cc1nn(-c2ccccc2)c2sc(C#N)c(N)c12 6%
Cc1c(O)ccc2c3c(c(=O)oc12)CCCC3 28%
COc1ccc(C(N)CCc2ccc(C)o2)cc1 (stereo not drawn) 38%
O=c1oc2cc(O)ccc2c2c1CCC2 8%
Cc1ccc(-c2nn3c(C)nnc3s2)cc1NC(=O)COc1ccc(Cl)cc1 24%
CC1(C)Cc2[nH]c3ccccc3c2C(C)(C)N1 16%
COc1ccc2[nH]c3c(c2c1)CCNC3=O 17%
COc1ccc(C2(CNCC(N)=O)CCCC2)cc1OC 7%
CC(=O)c1ccc2c(c1)C1C=CCC1C(c1ccncc1)N2 (stereo not drawn) 11%
